From PubChem BioAssay AID504942 (Broad Institute, 2011)
Results with a measured potency or affinity are listed apart. The source made the active and inactive calls. The rule behind the calls is not given here.

Assay: HeLa cell cytotoxicity, dose response, cytotoxicity control, 48 h, plate reader, cherry-picks (AID 504942)

## N#CC1C(C#N)C2CCC1C1C2N1c1ccccc1 (stereo unspecified)
  outcome: inactive
